In PubChem BioAssay AID1851 (National Center for Advancing Translational Sciences (NCATS), 2009):
“And” between values parts separate entries of the source, which are not always exact repeats. Identical values can stand only once. Screen size: about 16,000 compounds; about 4,000 (25%) were called active. Inconclusive results (about 26%) are left out. Calls follow the shape of the dose curve; as a rule, active = well fitted curve in the direction sought with a large enough effect; inconclusive = small, poorly fitted or top-dose-only effect, or effect the other way; inactive = no such curve, though single readings can be large or run the other way. Not all results are given here. Some compounds were tested as several samples or in several runs, with calls that do not always agree.

Biological target: Cytochrome P450 2C9 (Homo sapiens) (UniProt P11712)
Sequence (P11712 whole entry, looked up): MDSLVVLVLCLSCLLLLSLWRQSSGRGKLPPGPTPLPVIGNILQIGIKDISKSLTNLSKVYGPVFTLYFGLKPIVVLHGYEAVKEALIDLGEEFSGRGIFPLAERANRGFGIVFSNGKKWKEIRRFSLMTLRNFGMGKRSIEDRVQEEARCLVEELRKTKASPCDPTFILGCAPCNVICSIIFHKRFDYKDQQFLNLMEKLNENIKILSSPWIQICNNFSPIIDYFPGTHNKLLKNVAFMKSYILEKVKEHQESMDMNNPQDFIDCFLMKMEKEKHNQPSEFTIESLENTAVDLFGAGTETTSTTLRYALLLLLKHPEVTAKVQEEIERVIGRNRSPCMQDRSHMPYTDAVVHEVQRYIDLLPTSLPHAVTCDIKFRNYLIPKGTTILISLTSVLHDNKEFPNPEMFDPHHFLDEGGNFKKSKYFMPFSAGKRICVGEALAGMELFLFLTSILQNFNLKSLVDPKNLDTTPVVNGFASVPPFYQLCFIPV
Assay: Cytochrome panel assay with activity outcomes
Settings: recombinant CYP, pro-luciferin dealkylation, luminescence, p450-cyp2c9; series mostly up to 57.1 µM; activity, negative = inhibition: at the top concentration
% is scaled to controls: 0 for no effect and ±100 for the full control effect.

| SMILES | AC50 | activity, negative = inhibition |
| --- | --- | --- |
| Cc1[nH]nc(-c2ccc(OCc3cnn(-c4ccccc4)c3)cc2O)c1Oc1ccccc1F | 2 µM (active) | – |
| COc1ccc(-n2c(=O)c(-c3cccs3)nc3cnc(N4CCN(C)CC4)nc32)cc1 | – | 4.17% (inactive) |
| C#CCCCO/N=C1/C[C@@H](O)[C@@H](O)[C@@H]2[C@@H]3C(=O)N(Cc4ccccc4)C(=O)[C@H]3CC[C@H]12 | – | -13.5% [at 11.4 µM] (inactive) |
| COC(=O)c1c(-c2ccccc2)csc1NC(=O)CSc1ncnc2sc(C)c(C)c12 | 1.26 µM (active) | – |
| Cc1c2c(nc3c(C(=O)NC4CCCC4)cnn13)CCCC2 | – | -21.3% (inactive) |
| CN(C)C[C@H]1CCC2=C(C1=O)C(c1ccc(Cl)c(Cl)c1)C1=C(CC[C@H](CN(C)C)C1=O)O2 | – | -1.08% [at 11.4 µM] (inactive) |
| COCC(=O)N1CCC2(CC1)CN(C(=O)Nc1ccccc1)C2 | 1.58 µM (active) | – |
| COc1ccccc1CNc1cc(-c2cccnc2)ncn1 | – | -0.576% [at 2.29 µM] (inactive) |
| Cn1c(=O)n(-c2ccc(Cl)cc2)c(=O)c2c3c(sc21)COC(C)(C)C3 | 10 µM (active) | – |
| Cc1cccc(CNc2ncncc2-c2ccc(C(=O)N(C)C)cc2)c1 | – | 2.16% [at 2.29 µM] (inactive) |
| Oc1ccc(C2Nc3cccc4cccc(c34)N2)c(O)c1 | 14.1 µM (active) | – |
| COc1ncc2nc(-c3cn(C)c4ccccc34)c(=O)n(CCC#N)c2n1 | inactive | – |
| CCN1CCc2nc(N)oc2CC1 | – | -6.87% (inactive) |
| Cc1ccc(/C=N/NC(=O)c2cccs2)cc1[N+](=O)[O-] | 3.98 µM (active) | – |
| CC(C)NC(=O)N1CC2(CCN(C(=O)c3cc(C(F)(F)F)cc(C(F)(F)F)c3)CC2)C1 | – | -19.4% (inactive) |
| C[n+]1cc(-c2ccccc2)n2c1CCCCC2 | inactive | – |
| O=c1c2ccc([N+](=O)[O-])c3cccc(c32)c2nc3ccccc3n12 | – | -7.5% (inactive) |
| CC(C)NCC[C@@H](O)c1cc2ccccc2o1 | – | 17.2% [at 11.4 µM] (inactive) |
| Nc1cc(Cl)nc(N/N=C/c2ccccc2[N+](=O)[O-])n1 | inactive | – |
| COc1cccc(/C=N/n2nnc3c(cnn3-c3ccccc3)c2=O)c1 | – | 1.29% (inactive) |
| CCCNC(=O)N1N=C(c2ccc(N)cc2)c2cc3c(cc2[C@H]1C)OCO3 | – | -17% (inactive) |
| Cc1ccc(SCN2CCCCC2)cc1 (tested in a mixture with another compound) | – | -29.3% [at 11.4 µM] (inactive) |

| SMILES | AC50 | activity, negative = inhibition |
| --- | --- | --- |
| O=C(CCc1ccccc1)NNC(=S)NC(=O)c1ccccc1 | 15.8 µM (active) | – |
| CCCCCc1nc2c(=O)[nH]c3ccccc3c2o1 | – | -15.2% (inactive) |
| COc1cc(N2CCOCC2)ncn1 | – | -23.1% (inactive) |
| CCOC(=O)C(NC(C)=O)C(=O)O (stereo unspecified) | – | -29.6% (inactive) |
| COc1ccc(N=Cc2ccc(CNS(=O)(=O)c3ccc(Cl)cc3)o2)cc1 | – | -5.91% (inactive) |
| O=C(Oc1ccccc1)N1CCC2(CC1)CN(c1ccncc1)C2 | 3.16 µM (active) | – |
| Cc1nc2ccc3nc(NC(=O)c4ccc(S(=O)(=O)N5CCOCC5)cc4)sc3c2s1 | – | -18.4% (inactive) |
| CN=c1nc(-c2ccccc2)n(-c2ccccc2)s1 | 2 µM (active) | – |
| Cn1c(=O)c(-c2cccs2)nc2cnc(OCc3ccccc3)nc21 | – | -29.1% (inactive) |
| COc1ccc(C2/C(=C(/O)c3ccc4c(c3)CC(C)O4)C(=O)C(=O)N2CCN2CCOCC2)cc1 (stereo unspecified) | – | -36.8% (inactive) |
| Cc1ccc(C)c(Cn2cnc3c(cnn3C(C)(C)C)c2=O)c1 | 8.91 µM (active) | – |
| CC1=N[C@@](C)(COC(=O)[C@]2(C)N[C@](C)(CO)CO2)COC1=O | – | 11% [at 11.4 µM] (inactive) |
| O=C1c2ccccc2S(=O)(=O)N1CCCCN1CCN(c2ncccn2)CC1 | – | 12.3% (inactive) |
| CN(C)CCCN=c1c2ccccc2n(C)c2[nH]c(=O)n(C)c(=O)c12 | – | -3.97% [at 11.4 µM] (inactive) |
| COc1ccc(Oc2ncc3nc(CCc4ccccc4)c(=O)n(CCC#N)c3n2)cc1 | 10 µM (active) | – |
| Cc1ccc2nc(SCc3nnc(-c4ccccc4[N+](=O)[O-])o3)c(C#N)cc2c1 | 0.794 µM (active) | – |
| Cc1ccccc1C(=O)c1c[nH]c(C(=O)NCC2CCCO2)c1 (stereo unspecified) | – | 25.6% (inactive) |
| CCOC(=O)/C(C#N)=C1/SC(CC)C(=O)N1c1ccc(Br)cc1 (stereo unspecified) | 12.6 µM (active) | – |
| CC(=O)NNC(=O)C(O)(c1ccccc1)c1ccccc1 | – | -3.75% (inactive) |
| Cc1ccc(C(=O)NNC(=O)C2CCCN(c3ncccn3)C2)cc1 (stereo unspecified) | – | 25.8% (inactive) |
| CCOC(=O)CC(=O)CSc1nnc2c(n1)[nH]c1ccccc12 | 8.91 µM (active) | – |
| O=C1CC(c2ccc3c(c2)OCO3)Sc2nc3ccccc3n21 (stereo unspecified) | 3.16 µM (active) | – |

| SMILES | AC50 | activity, negative = inhibition |
| --- | --- | --- |
| Cc1ccc(NC(=O)CCN2C(=O)c3ccncc3C2=O)cc1 | 14.1 µM (active) | – |
| CSc1ncnc2c1ncn2[C@@H]1O[C@@H](CO)[C@H](O)O[C@@H]1O | – | 1.22% [at 11.4 µM] (inactive) |
| O=C(/C=C/c1ccc(Cl)cc1)NCCN1CCOCC1 | – | -18.9% (inactive) |
| Cc1cc(C)nc(SCCc2cccc[n+]2C)n1 | – | -3.45% [at 11.4 µM] (inactive) |
| COc1ccc2c(c1OC)C(=O)OC2Nc1ncccc1C (stereo unspecified) | – | 20.3% (inactive) |
| COc1ncc2ncc(=O)n(Cc3ccc(F)cc3)c2n1 | – | -8.06% (inactive) |
| CCCCC(=O)OCc1cn(-c2ccc(Cl)cc2)nn1 | 17.8 µM (active) | – |
| Cc1ccc(S(=O)(=O)c2cc(C#N)c(=O)[nH]c2N)cc1 | 11.2 µM (active) | – |
| CCC/C=C(\CCC)C(NC(=O)c1ccc(C(F)(F)F)cc1)c1ccc(C(F)(F)F)cc1 (stereo unspecified) | – | -1.68% (inactive) |
| COCCn1c(=O)c(-c2cccs2)nc2cnc(N3CCNCC3)nc21 | 2 µM (active) | – |
| FC(F)(F)c1cnc(N2CCC(=NOCc3ccc(Cl)cc3)CC2)c(Cl)c1 | – | -12.2% (inactive) |
| COc1cccc(C2C(C(=O)c3cc4ccccc4o3)=C(O)C(=O)N2c2cc(C)on2)c1OC (stereo unspecified) | 14.1 µM (active) | – |
| Cn1c(=O)c2c(nc(Cc3ccccc3)n2CC(=O)O)n(C)c1=O | – | -4.06% [at 11.4 µM] (inactive) |
| CN(C)c1ncnc2ccc(-c3ccoc3)cc12 | – | -6.22% [at 2.29 µM] (inactive) |
| Cc1cc2cc3c(cc2nc1SCC(=O)Nc1c(C)cccc1C)CCC3 | 4.47 µM (active) | – |
| O=C(c1ccccc1)[C@H](Nc1ccc2ccccc2c1)c1ccccc1 | – | -6.81% [at 11.4 µM] (inactive) |
| CC(NC(=O)C1(C)CC1(Br)Br)C(C)(C)C (stereo unspecified) | 31.6 µM (active) | – |
| O=C(OCCN1CCCCC1)c1c[nH]c2ccccc12 | inactive and 2 µM (active) | – |
| O=C(COc1ccc(/C=N/NC(=O)c2ccccc2)cc1)Nc1ccc([N+](=O)[O-])cc1 | – | -5.73% (inactive) |
| CN(C)c1ccc(C(c2ccc(N(C)C)cc2)c2ccc([N+](=O)[O-])cc2)cc1 | – | -7.57% [at 11.4 µM] (inactive) |
| COc1cccc(NC(=S)NNC(=O)C(C)n2nc(C)c([N+](=O)[O-])c2C)c1 (stereo unspecified) | 5.01 µM (active) | – |
| COc1ccc2cc3[n+](cc2c1OC)CCc1cc2c(cc1-3)OCO2 | – | 3.73% [at 25.6 µM] (inactive) |
